# Experimental data from PubChem BioAssay.
# The source made the active and inactive calls.
# Legend:
# Albumin (Bos taurus) = Albumin (Bos taurus) (UniProt P02769); experiment: bovine serum albumin binders on microarray, profiling panel, artefact control for SMM control protein annotation, biochemical, small-molecule microarray, Alexa647 label, 635/667 nm fluorescence (AID 1118); settings: BSA-A647 binding, fluorescence 635 nm, higher = more signal;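 further: score merges 667 nm emission intensity and signal-to-noise per printed compound spot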
# Chain of Albumin (Bos taurus) (P02769 whole entry, looked up): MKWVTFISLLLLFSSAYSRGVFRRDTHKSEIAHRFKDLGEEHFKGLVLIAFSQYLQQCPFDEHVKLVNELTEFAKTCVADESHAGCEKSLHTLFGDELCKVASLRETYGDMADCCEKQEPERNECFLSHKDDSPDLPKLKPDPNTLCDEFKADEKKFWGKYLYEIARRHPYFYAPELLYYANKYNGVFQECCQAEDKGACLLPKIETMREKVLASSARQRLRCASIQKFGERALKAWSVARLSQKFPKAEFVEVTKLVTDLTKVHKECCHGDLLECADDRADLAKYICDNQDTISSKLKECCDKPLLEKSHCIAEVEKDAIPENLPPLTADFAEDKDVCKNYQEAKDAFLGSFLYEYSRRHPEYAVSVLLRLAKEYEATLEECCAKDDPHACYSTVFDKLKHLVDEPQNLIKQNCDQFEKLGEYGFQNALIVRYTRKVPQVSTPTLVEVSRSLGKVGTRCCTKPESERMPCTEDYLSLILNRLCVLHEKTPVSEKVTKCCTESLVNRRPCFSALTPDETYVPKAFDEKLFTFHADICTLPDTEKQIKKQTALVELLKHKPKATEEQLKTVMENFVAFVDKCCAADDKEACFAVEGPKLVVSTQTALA
# [1] = small-molecule microarray binders of probe aXIP, primary screen, biochemical, NeuroSMM set, 635/667 nm fluorescence (AID 1119); settings: higher = more signal, called active from +8 up or from −8 down;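 further: probe is the protein aXip251-270 applied at 1 µg/mL to compound-printed slides; binding of probe to printed compounds measured as 667 nm fluorescence plus signal to noise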
# [2] = small-molecule binders of probe aNOTCH3, primary screen, biochemical, small-molecule microarray, 635/667 nm fluorescence (AID 1120); settings: higher = more signal;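 further: probe is a biotin-tagged antibody raised against NOTCH3 rather than NOTCH3 protein; score merges spot fluorescence near 667 nm with spot signal to noise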
# [3] = small-molecule binders of probe aNOTCH2, primary screen, biochemical, small-molecule microarray, 635/667 nm fluorescence (AID 1121); settings: higher = more signal;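 further: score merges feature fluorescence read at 667 nm with its signal to noise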
# [4] = target: Carbonic anhydrase 2 (Homo sapiens) (UniProt P00918); experiment: CAII small-molecule binders, profiling panel, biochemical, small-molecule microarray, Alexa647-labelled CAII (AID 1122); settings: CAII-A647 binding fluorescence, higher = more signal
# [5] = COS7 lysate on small-molecule microarray, probe aHis, 635 nm (AID 1123); settings: COS7 cell lysate, fluorescence, higher = more signal;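 further: z-score combines 667nm fluorescence intensity with signal-to-noise per printed compound spot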
# [6] = compound binding in COS7 lysate, probe aLAP1, primary screen, cell lysate, small-molecule microarray (AID 1124); settings: probe aLAP1, fluorescence, higher = more signal;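 further: lysate comes from COS7 cells expressing LAP1 and is applied at 0.3 µg/mL; score merges spot fluorescence near 667 nm with signal-to-noise over triplicate slides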
# Sam68 (KHDRBS1) = experiment: Sam68 small-molecule binders, primary screen, biochemical, small-molecule microarray, 635 nm fluorescence (AID 1125); settings: small-molecule microarray binding, higher = more signal;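 further: score merges 667 nm channel intensity with signal to noise over triplicate slides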
# [7] = system: Chordin-like protein 2 (CHRDL2); experiment: CHRDL2 small-molecule binders, primary screen, biochemical, small-molecule microarray, 635 nm fluorescence (AID 1126); settings: small-molecule microarray binding, fluorescence 635 nm; higher = more signal;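 further: printed compound slides probed with Chrdl2 protein at 4 µg/mL for 1 h at 4 C; score merges 667 nm emission intensity with signal to noise over three replicate slides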
# [8] = target: Concanavalin-A (Canavalia ensiformis) (UniProt P02866); experiment: ConA small-molecule binders, primary screen, artefact control for SMM control protein annotation, biochemical, small-molecule microarray, Alexa647 label, 635 nm (AID 1127); settings: ConA-A647 binding fluorescence, higher = more signal;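 further: z combines 667 nm emission intensity with signal-to-noise across three replicate slides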
# Chain of Concanavalin-A (Canavalia ensiformis) (P02866 whole entry, looked up): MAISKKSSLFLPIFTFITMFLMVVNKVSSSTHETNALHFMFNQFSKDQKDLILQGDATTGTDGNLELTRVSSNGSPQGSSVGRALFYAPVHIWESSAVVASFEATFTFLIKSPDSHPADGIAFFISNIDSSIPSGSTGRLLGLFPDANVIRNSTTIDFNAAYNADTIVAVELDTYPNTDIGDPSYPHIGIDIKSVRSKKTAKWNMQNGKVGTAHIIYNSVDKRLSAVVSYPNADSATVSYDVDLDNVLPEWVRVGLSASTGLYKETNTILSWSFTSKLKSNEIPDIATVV
# [9] = anti-His antibody binders, primary screen, artefact control for SMM control protein annotation, biochemical, small-molecule microarray, 635 nm fluorescence (AID 1128); settings: anti-His Alexa647 antibody binding, higher = more signal;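 further: score merges feature fluorescence with signal-to-noise for each printed compound spot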
# [10] = system: Human papillomavirus type 1a E7 protein (residues 1-88); experiment: HPV1a E7 small-molecule binders, primary screen, biochemical, small-molecule microarray, residues 1-88, 635 nm (AID 1129); settings: small-molecule microarray binding, fluorescence 635 nm; higher = more signal
# [11] = target: Focal adhesion kinase 1 (Homo sapiens) (UniProt Q05397); experiment: small-molecule microarray binders of FAK, primary screen, biochemical, 635/667 nm fluorescence, BSA, DTT (AID 1130); settings: PTK2 binding, 635 nm fluorescence, higher = more signal;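 further: composite of spot emission at 667 nm and signal to noise over triplicate slides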
# Chain of Focal adhesion kinase 1 (Homo sapiens) (Q05397 whole entry, looked up): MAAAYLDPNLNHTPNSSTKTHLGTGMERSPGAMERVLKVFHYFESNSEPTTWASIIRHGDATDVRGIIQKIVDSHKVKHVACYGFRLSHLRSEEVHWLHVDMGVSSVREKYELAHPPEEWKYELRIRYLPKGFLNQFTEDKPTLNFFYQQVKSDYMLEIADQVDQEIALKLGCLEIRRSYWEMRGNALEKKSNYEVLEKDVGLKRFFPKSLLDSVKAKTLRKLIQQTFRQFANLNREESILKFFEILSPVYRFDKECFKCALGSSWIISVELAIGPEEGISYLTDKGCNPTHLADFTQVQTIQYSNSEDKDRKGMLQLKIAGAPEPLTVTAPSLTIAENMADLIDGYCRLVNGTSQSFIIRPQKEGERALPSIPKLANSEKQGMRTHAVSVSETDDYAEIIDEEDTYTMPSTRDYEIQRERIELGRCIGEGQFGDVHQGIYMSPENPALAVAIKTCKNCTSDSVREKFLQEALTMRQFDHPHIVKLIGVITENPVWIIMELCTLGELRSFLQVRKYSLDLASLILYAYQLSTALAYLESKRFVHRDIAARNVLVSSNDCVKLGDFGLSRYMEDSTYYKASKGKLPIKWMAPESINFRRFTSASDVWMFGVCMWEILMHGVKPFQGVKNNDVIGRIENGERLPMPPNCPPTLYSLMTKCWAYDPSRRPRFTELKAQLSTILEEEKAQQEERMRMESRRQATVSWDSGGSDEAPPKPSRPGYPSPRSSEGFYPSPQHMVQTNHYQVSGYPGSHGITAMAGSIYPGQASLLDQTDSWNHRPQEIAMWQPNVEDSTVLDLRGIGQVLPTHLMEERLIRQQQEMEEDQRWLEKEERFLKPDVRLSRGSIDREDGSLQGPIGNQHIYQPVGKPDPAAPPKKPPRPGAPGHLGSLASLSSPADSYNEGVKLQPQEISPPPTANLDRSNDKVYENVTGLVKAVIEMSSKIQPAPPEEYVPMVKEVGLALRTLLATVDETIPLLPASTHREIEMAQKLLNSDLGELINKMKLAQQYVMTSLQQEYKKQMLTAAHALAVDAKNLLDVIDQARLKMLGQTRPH
# [12] = system: Fibrinogen (Alexa647-labelled); experiment: fibrinogen binders on compound microarrays, profiling panel, artefact control for SMM control-protein annotation, biochemical, small-molecule microarray, 635/667 nm fluorescence (AID 1131); settings: fibrinogen-A647 binding fluorescence, higher = more signal;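 further: z-score merges 667 nm fluorescence with per-spot signal-to-noise over triplicate slides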
# [13] = target: Follistatin (Homo sapiens) (UniProt P19883); experiment: follistatin binders on small-molecule microarrays, primary screen, biochemical, small-molecule microarray, 635/667 nm fluorescence (AID 1132); settings: FST binding, 635 nm fluorescence, higher = more signal
# Chain of Follistatin (Homo sapiens) (P19883 whole entry, looked up): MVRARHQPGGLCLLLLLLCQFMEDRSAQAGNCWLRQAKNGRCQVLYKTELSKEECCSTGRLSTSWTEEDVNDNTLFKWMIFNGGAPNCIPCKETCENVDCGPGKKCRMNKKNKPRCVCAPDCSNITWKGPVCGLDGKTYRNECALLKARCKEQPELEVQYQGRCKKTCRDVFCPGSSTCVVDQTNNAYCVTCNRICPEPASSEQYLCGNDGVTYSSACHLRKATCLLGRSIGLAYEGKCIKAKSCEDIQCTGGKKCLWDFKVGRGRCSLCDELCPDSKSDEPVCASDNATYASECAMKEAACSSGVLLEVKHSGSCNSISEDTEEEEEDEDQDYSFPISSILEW
# [14] = target: Fibroblast growth factor 2 (Homo sapiens) (UniProt P09038); experiment: FGF2 binders on small-molecule microarrays, primary screen, biochemical, small-molecule microarray, 635/667 nm fluorescence (AID 1133); settings: small-molecule microarray binding, FGF2, fluorescence 635/667; higher = more signal
# Chain of Fibroblast growth factor 2 (Homo sapiens) (P09038 whole entry, looked up): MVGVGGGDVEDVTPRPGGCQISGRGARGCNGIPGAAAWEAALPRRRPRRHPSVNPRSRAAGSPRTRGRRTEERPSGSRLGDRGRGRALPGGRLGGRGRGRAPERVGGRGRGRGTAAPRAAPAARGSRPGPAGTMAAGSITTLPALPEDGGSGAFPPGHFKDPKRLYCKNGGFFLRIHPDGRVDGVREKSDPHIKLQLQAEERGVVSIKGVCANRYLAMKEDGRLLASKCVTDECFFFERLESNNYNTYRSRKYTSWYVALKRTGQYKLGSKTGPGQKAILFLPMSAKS
# [15] = mitochondrial membrane potential change in A549 cells, profiling panel, cell-based, JC-1 fluorescence, basal, 24 h, 100 nL (AID 1138); settings: higher = more signal;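 further: A549 lung adenocarcinoma cells under basal conditions with no added stimulus; test concentration not given here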
# Lefty1 = Lefty1 binders on small-molecule microarrays, primary screen, biochemical, small-molecule microarray, 635/667 nm fluorescence (AID 1139); settings: small-molecule microarray binding, fluorescence 635/667; higher = more signal
# [16] = system: wheat germ agglutinin (Triticum aestivum), Alexa647-labelled; experiment: wheat germ agglutinin binders on compound microarrays, profiling panel, artefact control for SMM control-protein annotation, biochemical, small-molecule microarray, 635/667 nm fluorescence (AID 1140); settings: WGA-A647 binding, 635 nm fluorescence, higher = more signal;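 further: score merges 667 nm feature emission with signal to noise over triplicate slides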
# [17] = target: Luciferin 4-monooxygenase (Photinus pyralis) (UniProt P08659); experiment: firefly luciferase enzyme inhibitors, primary screen, biochemical, luminescence, purified enzyme, 2006 set (AID 1141); settings: SteadyGlo luminescence, 30 min, higher = more signal, called active from +8 up or from −8 down;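 further: cell-free assay with purified firefly luciferase at 100 ng per well in PBS; test concentration not given here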
# Chain of Luciferin 4-monooxygenase (Photinus pyralis) (P08659 whole entry, looked up): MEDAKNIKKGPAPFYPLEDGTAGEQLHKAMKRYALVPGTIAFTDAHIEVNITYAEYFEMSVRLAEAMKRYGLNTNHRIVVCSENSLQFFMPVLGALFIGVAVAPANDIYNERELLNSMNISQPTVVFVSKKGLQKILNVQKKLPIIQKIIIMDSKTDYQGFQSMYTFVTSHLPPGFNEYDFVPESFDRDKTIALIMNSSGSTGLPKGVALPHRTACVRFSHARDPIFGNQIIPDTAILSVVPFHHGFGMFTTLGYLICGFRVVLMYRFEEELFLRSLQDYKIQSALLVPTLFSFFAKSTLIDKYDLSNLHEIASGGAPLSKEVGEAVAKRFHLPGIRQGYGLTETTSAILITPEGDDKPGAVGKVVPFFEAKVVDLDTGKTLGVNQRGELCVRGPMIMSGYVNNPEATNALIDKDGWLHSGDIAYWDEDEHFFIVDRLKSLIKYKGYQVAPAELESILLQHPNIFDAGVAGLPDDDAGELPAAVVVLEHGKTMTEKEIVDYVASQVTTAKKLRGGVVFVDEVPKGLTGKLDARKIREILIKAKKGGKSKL
SMILES,composite z-score (Albumin (Bos taurus)),composite Z-score [1],composite z-score [2],composite z-score [3],composite z-score [4],composite z-score [5],composite z-score [6],composite z-score (Sam68 (KHDRBS1)),composite z-score [7],composite z-score [8],composite z-score [9],composite z-score [10],composite z-score [11],composite z-score [12],composite z-score [13],composite z-score [14],z-score [15],composite z-score (Lefty1),composite z-score [16],z-score [17]
COc1ccc([Si](C)(C)[C@H]2[C@H](CCO)O[C@@]3(C(=O)N(Cc4cccc(NC(=O)[C@H](C)O)c4)c4ccccc43)[C@@H]2C)cc1,0.564,1.49 (inactive),0.0306,-0.13,0.395,1.55,0.335,1.27,0.189,1.11,1.75,1.15,0.598,0.83,1.11,0.684,-0.598,1.23,0.23,-0.208 (inactive)
O=C1c2ccccc2[C@@]2(Cc3ccccc3N(C3CC3)C2=O)[C@H](c2ccc(CO)cc2)N1Cc1ccccc1C(F)(F)F,-0.259,-0.174 (inactive),0.062,-0.0248,0.82,-0.0061,0.439,0.219,-0.338,-0.657,0.534,-0.453,0.13,-1.41,-1.41,-1.09,-0.511,-1.32,0.286,0.62 (inactive)
C[N+](C)(C)CCCCCCNC(=O)[C@@H]1C[C@@H]2C(=O)N3CCC[C@H]3C(=O)N2[C@@H]1c1cccc(OCCO)c1,-0.45,0.372 (inactive),-0.182,-0.205,0.581,1.56,0.338,0.927,0.954,0.743,1.06,0.049,0.622,-1.47,1.27,0.941,-0.518,0.915,-0.122,0.688 (inactive)
CCOC(=O)CCN1C(=O)[C@H]2[C@H]3[C@H](O)[C@H](O)CC(=NOC[C@@H](O)COCc4ccco4)[C@@H]3CC[C@H]2C1=O,0.723,-0.244 (inactive),-0.0932,-0.124,0.214,0.171,0.256,0.0665,0.457,0.318,1.08,-0.0069,0.144,0.825,-0.977,0.225,0.928,-0.219,0.0513,0.542 (inactive)
CO[C@@H]1COC(=O)CCC[C@@H](C)[C@H](OC)COC(=O)CCC[C@H]1C,-0.27,0.231 (inactive),-0.0967,-0.0907,-0.277,-0.307,-0.0693,-0.12,0.777,-0.302,0.463,0.077,-0.217,-0.0557,0.513,0.685,-0.598,0.958,-0.261,1.17 (inactive)
CCOC(=O)CCN1C(=O)[C@H]2[C@H]3[C@H](O)[C@H](O)CC(=NOC[C@@H](O)COCc4ccco4)[C@H]3CC[C@H]2C1=O,0.494,-0.0692 (inactive),0.0059,-0.171,0.0762,-0.128,0.0706,1.32,-0.173,0.66,0.659,0.785,0.857,0.894,0.938,0.229,-1.06,0.863,0.288,0.586 (inactive)
COC(=O)[C@@]1(Cc2ccc(OC)cc2)[C@H]2c3cc(C(=O)N4CCCC4)n(Cc4cc(F)c(F)c(F)c4)c3C[C@H]2CN1C(=O)c1ccccc1,1.04,0.188 (inactive),1.69,0.882,0.765,3.06,1,1.3,-0.593,1.21,2.21,1.26,0.59,1.02,1.19,-0.149,0.649,-0.551,1.31,1.95 (inactive)
CC[C@@H](c1ccccc1)n1c(=O)n2n(c1=O)[C@H]1[C@H](O)[C@@H]3O[C@@H]3C(=NOCC(C)C)[C@H]1CC2,-0.231,-0.0127 (inactive),-0.0189,-0.0986,0.308,0.0644,0.422,0.362,-0.086,0.0275,0.356,0.0566,-0.267,-0.203,0.38,0.0571,-0.492,0.542,-0.0401,0.292 (inactive)
CO[C@H]1O[C@H](CO)[C@@H](OC(=O)Nc2ccc3c(c2)OCO3)[C@H](OC(=O)Nc2ccccc2-c2ccccc2)[C@@H]1OC(=O)Nc1ccccc1-c1ccccc1,0.929,0.558 (inactive),0.276,0.186,0.543,2.08,0.429,1.28,-0.116,1.17,1.84,1.18,0.195,0.987,1.14,1.68,-0.604,0.186,1,-0.485 (inactive)
O=C1[C@H]2[C@H]3[C@H](O)[C@H](O)CC(=NOCc4ccccc4)[C@H]3CC[C@H]2C(=O)N1c1ccc(F)cc1F,0.155,-0.801 (inactive),-0.308,-0.265,0.784,-0.137,-0.713,-0.626,0.0499,-0.111,0.492,-0.0368,0.145,-0.898,-0.273,0.0342,-0.206,-0.0947,0.146,0.522 (inactive)
CC(C)=NOCc1ccc(-c2cc(-c3ccccc3)no2)cc1,-0.205,-0.0363 (inactive),-0.0984,-0.169,-0.145,-0.676,0.0863,0.059,0.14,0.0293,0.0906,0.272,0.0171,0.108,0.0806,0.437,-0.405,0.003,-0.477,0.534 (inactive)
CCOC(=O)C[C@H]1[C@H](OC(=O)c2cc3ccccc3oc2=O)[C@@H](NC(=O)c2ccc3ccccc3n2)c2cc(OCCCO)ccc2N1C(=O)c1ccccc1,0.328,0.946 (inactive),0.154,-0.0424,0.639,0.476,0.668,0.604,0.789,0.728,1.06,0.803,0.513,0.584,1.14,1.23,-0.837,0.606,0.354,0.497 (inactive)
CC(C)CON=C1C[C@@H](O)[C@@H](O)[C@@H]2[C@@H]3C(=O)N(Cc4ccccc4)C(=O)[C@@H]3CC[C@@H]12,0.0737,0.156 (inactive),-0.0679,-0.153,-0.111,-0.137,-0.0468,0.631,0.716,-0.0393,0.705,0.633,0.528,-0.598,-0.163,0.239,-0.762,0.516,0.0615,1.12 (inactive)
CC(C)NC(=O)[C@@]1(c2ccc([N+](=O)[O-])cc2)CC(=O)N(CC23CC4CC(CC(C4)C2)C3)[C@@H]1c1ccc(CO)cc1I,-0.0212,0.567 (inactive),0.299,0.23,0.241,0.997,1.04,1.27,0.111,0.93,0.0833,1.14,0.457,-0.206,1.06,0.444,1.01,-0.167,0.403,0.355 (inactive)
COC(=O)[C@@H]1CC[C@H](C)[C@@H](c2ccc(C)cc2)N1C(=O)c1ccc(C=NOC(C)CN2CCCCc3nc(C)c(C)cc32)cc1 (stereo not given in full),0.594,-0.317 (inactive),0.0916,-0.0707,-0.0862,0.125,0.388,0.0689,0.62,0.951,0.444,-0.732,0.0369,0.469,0.114,0.222,2.32,0.847,0.0329,0.662 (inactive)
COC(=O)[C@@H]1N=C(c2ccc(OCCCO)cc2)O[C@@H]1c1ccccc1N=[N+]=[N-],0.731,-0.384 (inactive),0.149,-0.0534,0.666,1.92,0.35,1.05,-0.456,0.928,1.99,1.21,0.942,0.077,0.499,-0.253,0.484,-0.394,1.04,-17.9 (active)
CC(CCN1CCc2nc(-c3ccccc3)c(-c3ccccc3)cc2C1)=NO[C@@H](C)c1cn([C@H](CO)Cc2ccccc2)nn1,0.908,0.715 (inactive),0.0242,-0.117,0.526,-0.478,-0.208,-0.163,0.0808,-0.602,-0.0253,0.219,0.0807,0.929,0.408,0.453,1.22,0.342,0.706,-1.77 (inactive)
